Reference: the supplement of paper PMC12350171

How the values were obtained:
Details in all cases: 20 µM
[1] = tested on: Salmonella enterica typhimurium; assay: growth AUC normalised to DMSO control (fraction of control); higher = less growth inhibition, active = hit call of the paper
Method in brief: (§1)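 After two anaerobic passages, pathogens were added at a starting OD578 of 0.01 to pre-reduced mGAM plates holding compound at 20 μM with 1% DMSO; hemin and NAD were supplemented for Haemophilus parainfluenzae. Sealed with breathable membranes, plates were read at OD578 hourly for 24 h, in three biological replicates. The trapezoidal rule, applied up to the exponential-to-stationary transition, gave the growth-curve AUC, which was normalised to DMSO controls on the same plate.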

Shigella flexneri = assay: as above
Method in brief: as §1

Vibrio cholerae = assay: as above
Method in brief: as §1

[2] = tested on: Yersinia pseudotuberculosis; assay: as above
Method in brief: as §1

P. vulgatus RND KO = assay: growth AUC normalised to DMSO control (median) (fraction of control); higher = less growth inhibition, active = hit call of the paper
Method in brief: (§2)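 Each strain went through two overnight passages under anaerobic conditions before growth in mGAM in 96-well plates, starting at OD578 0.01, with each compound from the approved-drug library at 20 μM and 1% DMSO. Inside an anaerobic incubator, OD578 was recorded every hour for 24 h. Growth curves were cut off at entry into stationary phase, and the area under the curve was calculated by the trapezoidal rule and normalised to vehicle wells on the same plate. Reported values are medians of three biological replicates.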

P. vulgatus WT = assay: as above
Method in brief: as §2

[3] = tested on: S. enterica typhimurium WT; assay: as above
Method in brief: as §2

[4] = tested on: S. enterica typhimurium tolC KO; assay: as above
Method in brief: as §2

Measured: growth AUC normalised to DMSO control
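Wherever growth AUC normalised to DMSO control (median) is given: active when median AUC fell below 0.1.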

CN(C)CCOC(C)(c1ccccc1)c1ccccn1 (configuration not stated) [Doxylamine succinate]
inactive: [1] 0.982 | Shigella flexneri 1.01 | Vibrio cholerae 1 | [2] 0.996 | P. vulgatus RND KO 0.981 | P. vulgatus WT 0.993 | [3] 0.986 | [4] 0.999

Cc1cccn2c(=O)c(-c3nnn[nH]3)cnc12 [Pemirolast potassium]
inactive: [1] 0.968 | Shigella flexneri 0.946 | Vibrio cholerae 0.921 | [2] 0.964 | P. vulgatus RND KO 0.998 | P. vulgatus WT 1.01 | [3] 0.993 | [4] 0.995

Cc1cc2cc3c(C)cc(=O)oc3c(C)c2o1 [Trioxsalen]
inactive: [1] 0.994 | Shigella flexneri 1.03 | Vibrio cholerae 0.996 | [2] 0.995 | P. vulgatus RND KO 1.03 | P. vulgatus WT 1.02 | [3] 0.996 | [4] 0.955

C[C@H](N)[C@H](O)c1cccc(O)c1 [Metaraminol bitartrate]
inactive: [1] 0.992 | Shigella flexneri 0.972 | Vibrio cholerae 0.984 | [2] 1.01 | P. vulgatus RND KO 0.993 | P. vulgatus WT 0.989 | [3] 0.994 | [4] 1
